The supplement of paper PMC6555819

Columns and labels:
Assay in all cases: PBM binding z-score (relative to random genomic background probes); higher = stronger binding; sequences stand for … in GC…GCGATTGACAGCGTAGAATGAAGG
[1] = system: FXR:RXRa (NR concentration 270 nM, RXRa partner concentration 90 nM)
Outline: (§1)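 Custom Agilent 4×180K protein-binding microarrays carried double-stranded probes. Their 34-nt variable regions held direct-repeat seeds, single-nucleotide variants, half-site ablations and random human genomic background sequences. Arrays were incubated 1 h with ligand-free nuclear receptor dimers in PBS pH 7.4, 2% milk, 0.02% Triton X-100, 1 mM DTT, 0.2 mg/mL BSA and 0.4 mg/ml salmon testes DNA. Antibodies against each partner (one per run) detected binding, and scanned fluorescence was regression-normalized. Binding z-scores use random background probes as reference.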

[2] = system: LXRa:RXRa (NR concentration 270 nM, RXRa partner concentration 90 nM)
Outline: as §1

[3] = system: LXRa homodimer (NR concentration 270 nM)
Outline: as §1

[4] = system: LXRb:RXRa (NR concentration 270 nM, RXRa partner concentration 90 nM)
Outline: as §1

[5] = system: LXRb homodimer (NR concentration 270 nM)
Outline: as §1

[6] = system: PPARa:RXRa (NR concentration 270 nM, RXRa partner concentration 90 nM)
Outline: as §1

[7] = system: PPARg:RXRa (NR concentration 180 nM, RXRa partner concentration 90 nM)
Outline: as §1

[8] = system: PPARg:RXRa 270nM:90nM, anti-RXR (NR concentration 270 nM, RXRa partner concentration 90 nM)
Outline: as §1

[9] = system: PPARg:RXRa 30nM:10nM, anti-RXR (NR concentration 30 nM, RXRa partner concentration 10 nM)
Outline: as §1

[10] = system: PPARg:RXRa 90nM:30nM, anti-RXR (NR concentration 90 nM, RXRa partner concentration 30 nM)
Outline: as §1

[11] = system: PPARg:RXRa DBDmut IVT, anti-RXR (DBD mutation: RXRa K156A/R161A, NR concentration 270 nM, RXRa partner concentration 90 nM)
Outline: as §1

[12] = system: PPARg:RXRa IVT, anti-PPARg (NR concentration 270 nM, RXRa partner concentration 90 nM)
Outline: as §1

[13] = system: PPARg DBDmut:RXRa IVT, anti-PPARg (DBD mutation: PPARg1 K132A/R137A, NR concentration 270 nM, RXRa partner concentration 90 nM)
Outline: as §1

[14] = system: PPARg DBDmut IVT, anti-PPARg (DBD mutation: PPARg1 K132A/R137A, NR concentration 270 nM)
Outline: as §1

[15] = system: PPARg homodimer (NR concentration 180 nM)
Outline: as §1

[16] = system: PXR:RXRa (NR concentration 270 nM, RXRa partner concentration 90 nM)
Outline: as §1

[17] = system: PXR homodimer (NR concentration 270 nM)
Outline: as §1

[18] = system: RARa:RXR (NR concentration 270 nM, RXRa partner concentration 90 nM)
Outline: as §1

[19] = system: RARa homodimer (NR concentration 270 nM)
Outline: as §1

[20] = system: RARb:RXRa (NR concentration 270 nM, RXRa partner concentration 90 nM)
Outline: as §1

| Sequence | PBM binding z-score [1] | PBM binding z-score [2] | PBM binding z-score [3] | PBM binding z-score [4] | PBM binding z-score [5] | PBM binding z-score [6] | PBM binding z-score [7] | PBM binding z-score [8] | PBM binding z-score [9] | PBM binding z-score [10] | PBM binding z-score [11] | PBM binding z-score [12] | PBM binding z-score [13] | PBM binding z-score [14] | PBM binding z-score [15] | PBM binding z-score [16] | PBM binding z-score [17] | PBM binding z-score [18] | PBM binding z-score [19] | PBM binding z-score [20] |
| --- | --- | --- | --- | --- | --- | --- | --- | --- | --- | --- | --- | --- | --- | --- | --- | --- | --- | --- | --- | --- |
| TAACCTAGGTCATTGGGCCAGTATAGTACGCATC | 5.13 | 4.92 | 2.81 | 3.43 | 0.934 | 4.54 | 4.87 | 4.88 | 1.89 | 3.88 | 4.7 | 5.03 | 1.2 | 0.368 | 1.68 | 2.09 | 0.379 | 2.92 | 0.714 | 3.88 |
| ACTAGCAGTCCAAGGGTCACTCAAGATTAGTCCG | 2.25 | 2.99 | 0.313 | 2.87 | -0.249 | 3.41 | 3.5 | 4.58 | 2.19 | 4.18 | -0.304 | 1.77 | 0.198 | -0.0845 | 1.69 | 3.03 | 0.168 | 3.39 | -0.132 | 3.35 |
| CGAACTAGGGCAAGGACAGTGAATCTCCGCACGC | 0.00807 | -0.366 | 0.0437 | -0.81 | -0.814 | 1.76 | 2.96 | 3.03 | 0.479 | 1.87 | 7 | 6.14 | 0.631 | -0.116 | -0.153 | -0.332 | -0.43 | -0.371 | -0.534 | 1.59 |
| CTCGAAAGGTCGTGCACAGGTGAGTATACCAAAC | 5.53 | 4.43 | 0.217 | 4.18 | 0.385 | 5.18 | 3.43 | 4.58 | 1.66 | 3.05 | 0.853 | 2.21 | 0.533 | 0.411 | 2.02 | 3.56 | 0.388 | 4.46 | 0.659 | 4.07 |
| TCATATAGGTAACAGGTGAAAGTCGGTGTGGTAA | 0.983 | 1 | 0.422 | 1.24 | 0.411 | 3.53 | 5.3 | 6.22 | 6.28 | 6.73 | 5.02 | 4.81 | 0.985 | 1.02 | 1.4 | 0.896 | 0.535 | 0.876 | 1.18 | 1 |
| CGTACAAGGTCATAGGAGGTCAGTGAAGACAGAT | 7.48 | 7.5 | 5.3 | 6.46 | 1.33 | 6.18 | 6.47 | 6.66 | 3.17 | 5.29 | 3.97 | 5.5 | 1.11 | 0.76 | 3.74 | 6.82 | 3.5 | 5.66 | 1.72 | 5.44 |
| TAGCCTAGGTCATGCGGGCCGGTATAGTGTCGGC | 4.25 | 3.22 | 0.206 | 1.43 | -0.202 | 3.19 | 1.89 | 2.45 | 0.149 | 1.79 | 1.61 | 2.8 | -0.135 | -0.829 | 1.05 | 1.04 | -0.496 | 2.14 | -0.545 | 3.61 |
| TCTGCTAGGTCAACTATGGTCAGCTAATCTGCTA | 4.09 | 3.35 | 0.302 | 2.35 | 0.258 | 3.65 | 2.72 | 3.29 | 2.15 | 2.81 | 3.77 | 4.24 | 0.825 | 0.277 | 1.55 | 2.47 | -0.42 | 2.76 | 0.288 | 4.38 |
| GGAACGAGGGCAACGTTGATAGCATCTGTCGACG | 0.32 | 0.21 | -0.371 | 0.0442 | -0.855 | 1.59 | 1.9 | 1.95 | 0.134 | 1.2 | 4.02 | 3.49 | 0.439 | 0.351 | -0.132 | 0.282 | -0.723 | 0.65 | -0.381 | 2.32 |
| TCGAGTCGGTTAGGGGCATTCAGAATGGCGTCGA | 0.0826 | -0.161 | -0.614 | 0.203 | -0.666 | 0.491 | -0.446 | 0.528 | 0.725 | 0.702 | 0.464 | -0.15 | -1.37 | -1.74 | -0.435 | 0.545 | -0.165 | 0.325 | -1.4 | 0.501 |
| ATACCAAGGTGATCGTGAGGTGGTTGATACTAAC | 0.375 | 0.57 | 0.0365 | -0.0432 | 0.00305 | 0.168 | 0.411 | 0.0619 | 0.226 | 0.142 | 0.119 | 0.996 | 0.272 | 0.15 | 0.0507 | 0.417 | 0.167 | 0.474 | 0.144 | 0.774 |
| AGAATGAGGTTATTAAGAGCAGGGAATTGCGGTC | 1.73 | 1.76 | 0.247 | 1.32 | 0.0744 | 2.77 | 1.58 | 1.87 | 0.503 | 1.45 | 2.93 | 2.39 | 0.24 | -0.178 | 0.998 | 1.08 | 0.932 | 1.42 | 0.134 | 1.47 |
| CCTAGCAGGCCAATCTGGGTCAATCAAGGCTTGA | 0.324 | 1.22 | -0.656 | 0.742 | -1.17 | 3.09 | 1.49 | 1.95 | -0.105 | 1 | 3.86 | 4.7 | -0.527 | -1.3 | 0.323 | 0.743 | -0.691 | 2.06 | -0.918 | 1.31 |
| TGAACGAGGTTAAAGATCAGGGAACGTGGCGTCG | 2.87 | 2.22 | -0.236 | 1.57 | -0.0519 | 4.05 | 5.17 | 5.68 | 4.28 | 6 | 1.29 | 2.81 | 0.475 | -0.0335 | 0.615 | 1.99 | -0.0143 | 2.94 | -0.0319 | 1.95 |
